Laboratory results reported in PubChem BioAssay (EPA / NIEHS).
Records with an inconclusive call do not appear. Calls of active or inactive are those of the source. The calls were made as follows: active = hit-call score of the fitted dose curve at least 0.9, where 1 is the maximum; inconclusive = response in the unintended direction; inactive = score below 0.9.

read-out: xenobiotic metabolism (CYP1A2), CYP1A2 (gene 1544); test: CLD_CYP1A2_24hr: CellzDirect (CLD) Gene Expression Assay for xenobiotic metabolism (CYP1A2) at 24 hours (AID 2283683)
Procedure: CLD_24hr is a cell-based, multiplexed-readout assay that uses hepatocyte, a human liver primary cell, with measurements taken at 24 hours after chemical dosing in a 96-well plate.CLD_CYP1A2_24hr is one of 16 assay component(s) measured or calculated from the CLD_24hr assay. It is designed to make measurements of mRNA induction, a form of inducible reporter, as detected with chemiluminescence signals by Quantitative Nuclease Protection Assay (qNPA) technology.Data from the assay component CLD_CYP1A2_24hr was analyzed at the endpoint, CLD_CYP1A2_24hr, in the positive analysis fitting direction relative to DMSO as the negative control and baseline of activity. Using a type of inducible reporter, gain-of-signal activity can be used to understand changes in the reporter gene as they relate to the gene CYP1A2. Furthermore, this assay endpoint can be referred to as a primary readout. To generalize the intended target to other relatable targets, this assay endpoint is annotated to the cyp intended target family, where subfamily is xenobiotic metabolism.
Human hepatocyte cultures were treated daily for two consecutive days with fresh dosing solutions containing appropriate concentrations of the 320 ToxCast chemicals (chemical identities were blinded to CellzDirect and other ToxCast collaborators), vehicle control (0.2% DMSO), and positive control inducers as summarized in Table 1. Due to the large number of treatment groups and chemicals examined, the ToxCast chemicals were divided into two groups (spanning two independent cultures of hepatocytes from separate donor preparations (Hu778: ToxCast plates 1 and 2; Hu776: ToxCast plates 3 and 4). Each preparation of human hepatocyte cultures was treated with respective vehicle control, medium only control, set of six positive controls/reference chemicals for the five hepatic receptor pathways, and a subset of eight of the ToxCast chemicals (indoxacarb, pyrithiobac-sodium, norflurazon, cyhalofop-butyl, methomyl, thiram, acetochlor, and propiconazole). These replicate data, coupled with internal replicates designed within the blinded ToxCast chemical library, provided additional data to evaluate interindividual differences between hepatocyte preparations and their potential impact on chemical profiles.Cell morphology and integrity were evaluated using phase-contrast microscopy as an indicator of hepatocyte cell health (Tyson & Green, 1987). Cultures for each treatment group (i.e., media, vehicle [0.2% DMSO], positive control inducers [multiple concentrations], and the ToxCast chemicals [multiple concentrations]) were observed and cell morphology was assessed relative to vehicle control cultures at each harvest time point (0, 6, 24, or 48 h). […] Images were evaluated at the conclusion of the study to assess changes in cell integrity and account for the effects of chemical exposure on uncharacteristic changes in concentration-dependent gene expression profiles. The results from these determinations of apparent cytotoxicity were annotated (yes/no) alongside the corresponding qNPA data for reference.At the conclusion of each treatment period, hepatocyte cultures (96-well) were washed with 1 volume of HBSS, lysed by addition of 25 ul ArrayPlate lysis buffer (HTG, Tucson, AZ), and 70 ul/well of Denaturation Oil, denatured by incubation at 95C for 10 min, and frozen at approximately -70C until analysis by nuclease protection assay (qNPA) (Roberts et al., 2007). For qNPA analysis, cell lysates were thawed at 50C for approximately 30 min, qNPA probes were added, and samples were incubated at 95C for 10 min to begin the detection process by denaturing the target RNA, dissociating the duplexes and secondary structure hybridization. At the conclusion of the hybridization period, S1 nuclease reagent was added to each sample to digest all nonprotected nucleotides at 50C for 60-90 min. […]

Compound	AC50	outcome
CSC(=O)c1cccc2nnsc12	20 µM (active)	
CN(C)C(=O)Nc1ccc(Cl)c(Cl)c1	4.42 µM (active)	
CCCN(CCC)c1c([N+](=O)[O-])cc(C(F)(F)F)c(N)c1[N+](=O)[O-]	2.34 µM (active)	
c1ccc2[nH]c(-c3cscn3)nc2c1	0.345 µM (active)	
CCC(C)OC(=O)N1CCCCC1CCO (stereo not given)		inactive
CCN(CC)C(=O)c1cccc(C)c1		inactive
Oc1ccc(C(c2ccc(O)cc2)C(Cl)(Cl)Cl)cc1		inactive
CCCCCOC(=O)COc1cc(N2C(=O)C3=C(CCCC3)C2=O)c(F)cc1Cl		inactive
CCOC(=O)NCCOc1ccc(Oc2ccccc2)cc1		inactive
COc1c(Cl)ccc(Cl)c1C(=O)O		inactive
C#CCOC(=O)[C@@H](C)Oc1ccc(Oc2ncc(Cl)cc2F)cc1		inactive
CCOC(=O)[C@H](C)Oc1ccc(Oc2nc3ccc(Cl)cc3o2)cc1		inactive
CC(C)(C)[C@@H](O)[C@@H](Cc1ccc(Cl)cc1)n1cncn1		inactive
CCCCC(CC)COC(=O)c1ccccc1C(=O)O (stereo not given)		inactive
CCCCOC(=O)[C@@H](C)Oc1ccc(Oc2ccc(C(F)(F)F)cn2)cc1	20 µM (active)	
CCSC(=O)N(CC(C)C)CC(C)C		inactive
CCCCCCC(C)OC(=O)COc1nc(F)c(Cl)c(N)c1Cl (stereo not given)		inactive
COC(=O)c1c(Cl)nn(C)c1S(=O)(=O)NC(=O)Nc1nc(OC)cc(OC)n1	0.797 µM (active)	
Cc1nn(C)c(Oc2ccccc2)c1C=NOCc1ccc(C(=O)OC(C)(C)C)cc1	37.4 µM (active)	
S=C([S-])NCCNC(=S)[S-].[Mn+2]		inactive

Compound	AC50	outcome
COC(=O)c1cccc(C)c1S(=O)(=O)NC(=O)Nc1nc(OCC(F)(F)F)nc(N(C)C)n1	6.03 µM (active)	
CCCN(CCC)C(=O)SCC		inactive
CC1(C)C(C=C(Cl)Cl)C1C(=O)OCc1cccc(Oc2ccccc2)c1 (stereo not given)		inactive
CCNc1nc(N)nc(Cl)n1		inactive
OB(O)O		inactive
O=C(O)C1(C(=O)Nc2ccc(Cl)cc2Cl)CC1	20 µM (active)	
CCCCOCCOCCOCc1cc2c(cc1CCC)OCO2	0.858 µM (active)	
COc1nc(C)nc(NC(=O)NS(=O)(=O)c2ccccc2OCCCl)n1		inactive
c1ccc(Nc2ccccc2)cc1	6.41 µM (active)	
O=C(Nc1ccc([N+](=O)[O-])cc1Cl)c1cc(Cl)ccc1O	3.97 µM (active)	
COC(=O)c1ccccc1S(=O)(=O)NC(=O)Nc1nc(OC(F)F)cc(OC(F)F)n1	0.233 µM (active)	
N#CSCSc1nc2ccccc2s1	7.18 µM (active)	
CCOC(=O)C(C)Oc1ccc(Oc2cnc3cc(Cl)ccc3n2)cc1 (stereo not given)		inactive
CCN(Cc1c(F)cccc1Cl)c1c([N+](=O)[O-])cc(C(F)(F)F)cc1[N+](=O)[O-]	0.418 µM (active)	
CCOC(=O)C(C)Oc1ccc(Oc2nc3ccc(Cl)cc3o2)cc1 (stereo not given)		inactive
S=C(S)NCCNC(=S)S.[Mn+2].[S-]C([S-])=NCCN=C([S-])[S-].[Zn+2]		inactive
COC(=O)c1ccc(CNS(C)(=O)=O)cc1S(=O)(=O)NC(=O)Nc1nc(OC)cc(OC)n1		inactive
COC(=O)c1ccc(I)cc1S(=O)(=O)NC(=O)Nc1nc(C)nc(OC)n1		inactive
COC(=O)c1ccccc1C(=O)O		inactive
CCCCC(CC)CN1C(=O)C2C3C=CC(C3)C2C1=O (stereo not given)	7.81 µM (active)	
